According to the supplement of paper PMC7156485:
± gives the standard deviation of the averaged measurements.

Tests used:
Conditions in all cases: concentration: 10 µM; 24 h
HCC1569 [1] = test: cell number relative to DMSO (% of DMSO); higher = more cells (less growth inhibition / toxicity)
Method in brief: (§1)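 Using 384-well plates with 800 cells per well in RPMI plus 10% FBS, HCC1569 and TDF cells were exposed to compounds at 10 µM, in triplicate, for 24 h at 37 °C. Imaging of six fields per well at ×10 followed H1.0 and DAPI staining. The reported quantity, H1.0 nuclear intensity or cell number, is a median of replicates given as percent of the plate control, and HCC1569 values were smoothed for positional effects.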

TDF [2] = test: as above
Method in brief: as §1

TDF [3] = test: H1.0 immunofluorescence intensity relative to DMSO (% of DMSO); higher = stronger H1.0 induction, active = 120 or more
Method in brief: as §1

HCC1569 [4] = test: H1.0 immunofluorescence intensity relative to DMSO (% of DMSO); higher = stronger H1.0 induction, active = 140 or more
Method in brief: as §1
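Wherever H1.0 immunofluorescence intensity relative to DMSO is given: TDF is a line of transformed human dermal fibroblasts of mesenchymal origin.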
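Wherever cell number relative to DMSO is given: TDF denotes transformed human dermal fibroblasts of mesenchymal origin.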

Structure (SMILES)	cell number (HCC1569 [1])	cell number (TDF [2])	H1.0 immunofluorescence intensity (TDF [3])	H1.0 immunofluorescence intensity (HCC1569 [4])
NS(=O)(=O)c1cc2c(cc1Cl)NCNS2(=O)=O [Hydrochlorothiazide]	105	107	90.9 (inactive)	89.9 (inactive)
CCCCCC=CCC=CCC=CC=CC(O)CCCC(=O)O (racemic)	101	93	109 (inactive)	102 (inactive)
CCCCCC=CCC=CCCCCCCCCCC(=O)O [Eicosadienoic acid]	103 ± 1.2	92.6 ± 7.5	100 (inactive)	96.4 (inactive)
O=C(Oc1cc(S(=O)(=O)c2ccccc2)ccc1[N+](=O)[O-])c1ccc(Cl)cc1 [2-nitro-5-(phenylsulfonyl)phenyl 4-chlorobenzoate]	99.5	87.8	96.7 (inactive)	111 (inactive)
CCCCNC(=O)NS(=O)(=O)c1ccc(C)cc1 [Tolbutamide]	102 ± 3.9	108 ± 11	93 (inactive)	101 (inactive)
CCCCCC=CCC(O)C=CC=CCCC(=O)O [Tetranor-12(R)-HETE]	104	93.9	100 (inactive)	102 (inactive)
CN(Cc1ccc(C(C)(C)C)cc1)Cc1cccc2ccccc12 [Butenafine]	101	92.9	104 (inactive)	100 (inactive)
O=c1sn(-c2cccc3ccccc23)c(=O)n1Cc1ccccc1 [4-benzyl-2-(1-naphthyl)-1,2,4-thiadiazolidine-3,5-dione]	94.9	90.9	101 (inactive)	98.8 (inactive)
CC(NCCc1ccc(O)cc1)C(O)c1ccc(O)cc1.Cl (stereo unspecified) [Ritodrine hydrochloride]	107	113	101 (inactive)	91.5 (inactive)
O=c1cc(-c2ccccc2)oc2cc(O)c(O)c(O)c12 [Baicalein]	98.9 ± 2.6	92.95 ± 0.67	93.3 (inactive)	99.6 (inactive)
CC1(C(=O)O)CCC2(C)CCC3(C)C(=CC(=O)C4C5(C)CCC(O)C(C)(C)C5CCC43C)C2C1 (stereo unspecified)	102	108	98.4 (inactive)	84.4 (inactive)
CCCCCCCCC=CCCCCCCCCCC(=O)O [11(Z)-Eicosenoic acid]	105	105	98.9 (inactive)	101 (inactive)
CN(C)CCOC(C)(c1ccccc1)c1ccccn1.O=C(O)CCC(=O)O (stereo unspecified) [Doxylamine succinate]	99.5	101	97.5 (inactive)	87.7 (inactive)
Cn1ccnc1 [1-Methylimidazole]	103	105	97.4 (inactive)	98.9 (inactive)
CC(C=CC1=C(C)CCCC1(C)C)=CC=CC(C)=CC(=O)O [9-cis Retinoic acid]	105 ± 4.8	106 ± 5.2	87.8 (inactive)	116 (inactive)
CCCOc1ccc2nc(NC(=O)OC)[nH]c2c1 [Oxibendazole]	62.8	9.31	157 (active)	154 (active)
CCCCCC(O)C=CC1C(O)CC(O)C1CC=CCCCC(=O)O (racemic)	106	105	88.4 (inactive)	99.4 (inactive)
CS(=O)(=O)O.Cn1cc(C(F)(F)F)nc1-c1ccc(OCC(O)CNCCOc2ccc(O)c(C(N)=O)c2)cc1 (stereo unspecified)	97.2	92.5	94.5 (inactive)	96.4 (inactive)
CC(C)C(=O)c1c(C(C)C)nn2ccccc12 [Ibudilast]	101 ± 4.1	97.7 ± 1.3	93.1 (inactive)	94.5 (inactive)
CCOc1ccc2ccc(=O)oc2c1 [7-ethoxy-2H-chromen-2-one]	99.7	108	93.7 (inactive)	103 (inactive)
COc1cc2nccc(Oc3ccc(NC(=O)NC4CC4)c(Cl)c3)c2cc1C(N)=O	83.8	94.9	89.2 (inactive)	122 (inactive)
CN1CCN(CCCN2c3ccccc3Sc3ccc(C(F)(F)F)cc32)CC1.Cl.Cl [Trifluoperazine.2HCl]	94.5	108	97 (inactive)	122 (inactive)
COc1ccc(/C=C2\COc3ccc(C)cc3C2=O)cc1O	58.1	28	126 (active)	134 (inactive)
CCOC(=O)c1c2c3c(cccc3[nH]c1=O)C(=O)c1ccccc1-2	99.7	108	94.2 (inactive)	99.9 (inactive)
